In the library only some 4% were active in any assay of this set; here they are far more common.
Rv3671c inh: Rv3671c serine protease inhibitors, primary screen, biochemical, fluorescence polarization, M. tuberculosis H37Rv; actives 0.048% (n = 320,000); P9WHR9; inhibition, % at 5.96 µM; in the data active = inhibition above about 38%;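 also: extracellular domain of Rv3671c used as enzyme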
Mtb UGM inh: M. tuberculosis UGM enzyme inhibitors, primary screen, biochemical, fluorescence polarization, single point | actives 0.06% (n = 320,000) | inhibition, % at 10 µM | UDP-galactopyranose mutase (Mycobacterium tuberculosis (strain ATCC 25618 / H37Rv)), … | purified UGM, fluorescence polarization probe displacement; in the data active = inhibition above about 10%, passing the limit was not always enough
Mtb FBA inh: Mtb FBA enzyme inhibitors, primary screen, biochemical, fluorescence, strain H37Rv; purified M. tuberculosis FBA, fluorescence read-out; inhibition, % at 1 µM; Fructose-bisphosphate aldolase (Mycobacterium tuberculosis (strain ATCC 25618 / H37Rv)), …; AID 588726, 2011; actives 2.3% (n = 360,000)
Target sequence (P9WQA3 whole entry, looked up): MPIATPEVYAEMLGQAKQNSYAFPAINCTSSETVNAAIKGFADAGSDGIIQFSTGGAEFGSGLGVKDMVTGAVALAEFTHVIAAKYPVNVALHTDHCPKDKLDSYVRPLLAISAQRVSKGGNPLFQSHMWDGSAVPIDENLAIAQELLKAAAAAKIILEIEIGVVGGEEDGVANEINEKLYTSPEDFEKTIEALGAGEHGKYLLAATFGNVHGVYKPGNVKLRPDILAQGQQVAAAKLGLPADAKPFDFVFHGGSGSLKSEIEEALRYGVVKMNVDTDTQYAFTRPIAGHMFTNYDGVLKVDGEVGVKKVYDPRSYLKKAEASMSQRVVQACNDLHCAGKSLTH
Mtb bLac sens: beta-lactam sensitization of Mtb H37Rv, H37Rv. M. tuberculosis H37Rv growth with meropenem, percent inhibition. inhibition, % at 25 µM. actives 0.27% (n = 330,000); call rule not given here;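 also: growth measured after seven days incubation then overnight dye step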
GDH-TPI counter-1: GDH-TPI coupling enzyme inhibitors, primary screen, artefact control for M. tuberculosis FBA inhibitor project, biochemical, absorbance, full deck. GDH-TPI coupled enzyme counterscreen, NADH absorbance. inhibition, % at 4.8 µM. actives 1.2% (n = 360,000); in the data active = inhibition above about 30%
RecA splice inh: Mtb RecA intein splicing inhibitors, primary screen, biochemical, fluorescence, HTS; Protein RecA (Mycobacterium tuberculosis (strain ATCC 25618 / H37Rv)), P9WHJ3; cell-free RecA intein splicing; inhibition, % (test concentration not listed); actives 0.75% (n = 290,000); AID 2221, 2009; in the data active = inhibition above about 30%
Mtb FBA inh conf: M. tuberculosis aldolase blockers, biochemical, fluorescence, strain H37Rv, confirmation | shares compounds with Mtb FBA inh | purified M. tuberculosis FBA, fluorescence read-out | inhibition, % at 1 µM | actives 78% (n = 5,600) | AID 651616, 2012
GDH-TPI counter-2: GDH-TPI coupling enzyme inhibitors, artefact control for M. tuberculosis FBA inhibitor project, biochemical, fluorescence, high throughput; inhibition, % at 1 µM; AID 652141, 2013; actives 81% (n = 5,600); shares compounds with Mtb FBA inh; GDH-TPI coupled enzyme counterscreen; in the data active = inhibition above about 10%
GDH-TPI dose: GDH-TPI coupling enzyme inhibitors, dose response, artefact control for M. tuberculosis FBA inhibitor project, biochemical, fluorescence, IC50; AID 652145, 2013; shares compounds with Mtb FBA inh; IC50, µM; actives 79% (n = 170); GDH-TPI coupled enzyme assay, artifact counterscreen; call rule not given here
Numbers stand for hits; - = inactive; ? = inconclusive; . = no result shown; + = active, no number. Rule as the data show it, unless noted: active = inhibition above about 27%; inactive = the rest.

SMILES | Rv3671c inh | Mtb UGM inh | Mtb FBA inh | Mtb bLac sens | GDH-TPI counter-1 | RecA splice inh | Mtb FBA inh conf | GDH-TPI counter-2 | others
COC(=O)C1=C(C)NC2=C(C(=O)CCC2)C1c1cccc(C)n1 (stereo not given) | - | - | 28 | - | - | . | 147 | 121
COc1ccc2oc(C(=O)OCC(=O)NC3CC3)c(C)c2c1 | - | - | 44 | ? | - | - | + | +
CN(C)CCNc1nc(-c2ccccc2F)c2sccc2n1 | . | . | - | . | - | . | . | .
COCCNC(=O)c1cccc(OC2CCN(Cc3ccc(OC(F)F)cc3)CC2)c1 | - | - | - | - | - | - | . | .
COC(=O)/C(C#N)=C1/SC=C(C)N1c1ccccc1 | - | - | - | - | - | - | . | .
CCOc1ccccc1Nc1ccc(C(=O)O)cc1N | - | - | - | - | - | - | . | .
COc1ccccc1C(=O)Nc1ccnn1C1CCN(C2CCCCC2)CC1 | . | . | - | . | - | . | . | .
CCN(Cc1ccccc1)S(=O)(=O)c1c(C)[nH]c(C)c1C(=O)N1CCCCC1 | - | - | - | - | - | - | . | .
CC(C)NC(=O)c1ccc(-c2ccc(F)c(F)c2)c2ccoc12 | . | . | - | . | - | . | . | .
O=C1C=C(c2ccc(Oc3ccccc3)cc2)C[C@@H](c2ccc3c(c2)OCO3)C1 | - | - | - | - | - | . | . | .
CC(=O)c1sc2nc(SCC(=O)NCCc3ccccc3)[nH]c(=O)c2c1C | - | - | 28.9 | - | 52.6 | - | 77.0 | 73.1
c1ccc(-c2nc3ccccc3[nH]2)nc1 | - | - | - | - | - | - | . | .
COc1ccc2oc(C(=O)OCC(=O)N3CCC(C)CC3)c(C)c2c1 | - | - | 44 | ? | - | - | - | -
CC(=O)Nc1ccc2nc(-c3ccccc3)cn2c1 | - | - | 38 | - | - | - | + | 184
Cn1cnnc1SCCNS(=O)(=O)c1cccc([N+](=O)[O-])c1 | - | - | - | - | - | - | . | .
COc1ccc2oc(C(=O)OCC(=O)Nc3ccccc3)c(C)c2c1 | - | - | 33 | - | - | - | + | 168
COC(=O)C1=C(C)NC2=C(C(=O)CCC2)C1c1cn(Cc2ccc(Br)cc2)nc1-c1ccccc1 (stereo not given) | - | - | 28 | - | - | - | 41 | 30
O=C(O)c1ccccc1C(=O)NCc1ccc2c(c1)OCO2 | - | - | - | - | - | - | . | .
CC1CCc2nc(/C(C#N)=C/c3ccncc3)sc2C1 (stereo not given) | - | - | 28 | - | - | - | - | -
c1coc(-c2ccnc3ncnn23)c1 | - | - | 93 | - | - | - | 94 | 74
CC(=O)Nc1ccc(-c2ccnc3c2CC(C)(C(=O)Nc2ccc(Cl)c(C(F)(F)F)c2)O3)cc1 (stereo not given) | . | . | - | . | - | . | . | .
CN(C)C(CNc1ccc(S(C)(=O)=O)cc1[N+](=O)[O-])Cc1ccccc1 (stereo not given) | - | - | - | - | - | - | . | .
CCOC(=O)c1c(NC(=O)C2C3C=CC(C3)C2C(=O)O)sc2c1CCC(CC)C2 (stereo not given) | - | - | 34 | - | - | - | - | -
COc1cccc(CN2CC(C(=O)NCCc3cn4cccnc4n3)CCC2=O)c1 (stereo not given) | . | . | 47 | . | - | . | 102 | 71
COCCn1cc(C(=O)N2CCN(C)CC2)c2c3ccccc3n(C)c2c1=O | - | - | 42 | - | - | - | 106 | 62
SMILES | Rv3671c inh | Mtb UGM inh | Mtb FBA inh | Mtb bLac sens | GDH-TPI counter-1 | RecA splice inh | Mtb FBA inh conf | GDH-TPI counter-2 | others
CCOC(=O)c1[nH]c2ccc(OC)cc2c1NC(=O)CCN1CCCC(C)C1 (stereo not given) | - | - | 35 | - | - | - | + | +
O=C(COC(=O)c1ccc(Cl)nc1)NNC(=O)c1ccc(Br)cc1 | - | - | - | - | - | . | . | .
COc1cccc(-c2ccc(NC(=O)C3CCCN(Cc4nccn4C)C3)cc2)c1 (stereo not given) | - | - | - | - | - | - | . | .
CCOC(=O)c1c(NC(=O)COC(=O)c2ccccc2NC)sc(C(=O)N(C)C)c1C | - | - | - | - | - | - | . | .
CCOC(=O)NN1C(=O)c2ccccc2NC12CCCC2 | - | - | 59 | - | - | - | 163 | 139
COc1ccc2[nH]c(=O)c(CN(CCO)C(=O)c3cccs3)cc2c1 | - | - | - | - | - | . | . | .
CCCCCc1c(O)c2ccccc2[nH]c1=O | - | - | 29 | - | - | - | 62 | 51
Cc1noc(C)c1S(=O)(=O)N(C)C[C@H]1Oc2ccc(NC(=O)NC(C)C)cc2C(=O)N([C@H](C)CO)C[C@@H]1C | - | - | - | - | - | . | . | .
COc1ccc(-c2ccc(C(=O)NCc3ccco3)c3occc23)c(C)c1 | . | . | 27.8 | . | - | . | 55.9 | 49.8
Nc1ccccc1C(=O)NC1CCCNC1=O (stereo not given) | - | - | 61 | - | - | - | + | +
CSCCC(C(=O)Nc1c(C)cccc1C)N1CCC(Cc2ccccc2)CC1 (stereo not given) | . | . | - | . | . | . | . | .
Cc1nc2nc(Cc3ccccc3)[nH]n2c(=O)c1Cl | - | - | 29.4 | - | - | - | 49.4 | 50.0
CC(=O)N1CCc2cc(S(=O)(=O)NCCC(=O)N3CCc4ccccc4C3)ccc21 | - | - | - | - | - | - | . | .
O=C(NCc1ccccc1Cl)C1CCC(=O)N(CC2CCCCC2)C1 (stereo not given) | - | - | - | - | - | . | . | .
NS(=O)(=O)c1cccc(NC(=O)CSc2nc3nc(-c4cccs4)cc(C(F)(F)F)c3c(=O)[nH]2)c1 | - | - | 33 | - | - | - | 173 | 119
Cc1ccc(C2OC34CCCCCC3C(C#N)(C(=N)O4)C2(C#N)C#N)cc1 (stereo not given) | - | - | 70 | - | - | - | 119 | 102
Cc1nc2nc(NCc3cccs3)nn2c(C)c1Cl | - | - | 35 | - | - | - | 62 | 41
